# Columns and labels:
# Assay in all cases: yeast three-hybrid, YBZ-1, SC-Leu-His + 0.5 mM 3-AT, 4 days
# Settings in all cases: tags: N-Gal4 AD-HA kept; label: inside an RPR1-promoter hybrid RNA with tandem MS2 sites; ssRNA
# PUM1 PUF domain R1-RVV = PUM1 PUF domain R1-RVV (Homo sapiens, UniProt Q14671 828-1176, S863R;R864V;Q867V)
# Summary of the method: (§1)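 Pumilio-1 PUF domain libraries, randomized (NNK) at the three base-contacting residues of each repeat, were co-expressed with matching RNA elements from a centromeric plasmid in strain YBZ-1 (LexA–MS2 coat fusion, HIS3 reporter). Transformants were plated on SC-Leu (input) and SC-Leu-His + 0.5 mM 3-AT (selection) for four days, and repeat regions were PCR-amplified and Illumina-sequenced. The interaction score is the log2 change in variant frequency from input to selection, with pseudocount 1 where absent.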
# PUM1 PUF domain R8-RWV = PUM1 PUF domain R8-RWV (Homo sapiens, UniProt Q14671 828-1176, N1122R;Y1123W;Q1126V)
# Summary of the method: as §1
# PUM1 PUF domain R5-GQS = PUM1 PUF domain R5-GQS (Homo sapiens, UniProt Q14671 828-1176, C1007G;R1008Q;Q1011S)
# Summary of the method: as §1
# PUM1 PUF domain R5-KKL = PUM1 PUF domain R5-KKL (Homo sapiens, UniProt Q14671 828-1176, C1007K;R1008K;Q1011L)
# Summary of the method: as §1
# PUM1 PUF domain R5-EKC = PUM1 PUF domain R5-EKC (Homo sapiens, UniProt Q14671 828-1176, C1007E;R1008K;Q1011C)
# Summary of the method: as §1
# PUM1 PUF domain R3-RST = PUM1 PUF domain R3-RST (Homo sapiens, UniProt Q14671 828-1176, C935R;R936S;Q939T)
# Summary of the method: as §1
# PUM1 PUF domain R3-RDR = PUM1 PUF domain R3-RDR (Homo sapiens, UniProt Q14671 828-1176, C935R;R936D;Q939R)
# Summary of the method: as §1
# PUM1 PUF domain R5-NRF = PUM1 PUF domain R5-NRF (Homo sapiens, UniProt Q14671 828-1176, C1007N;Q1011F)
# Summary of the method: as §1
# PUM1 PUF domain R5-KHT = PUM1 PUF domain R5-KHT (Homo sapiens, UniProt Q14671 828-1176, C1007K;R1008H;Q1011T)
# Summary of the method: as §1
# PUM1 PUF domain R1-YQR = PUM1 PUF domain R1-YQR (Homo sapiens, UniProt Q14671 828-1176, S863Y;R864Q;Q867R)
# Summary of the method: as §1
sequence,measurement,setting,value
GGCUAGAACUAGUGGAUCCCCCGGCGCCCGGCGGCUCGAGCCCGGGUAAGUGUAAAUCGUCUGCAUGCCGCCGGGCGCCAUGCCUGCAGGUCGACUCUAGAAAACAUG,binding signal,PUM1 PUF domain R1-RVV,2.37 log2 enrichment (interaction score)
GGCUAGAACUAGUGGAUCCCCCGGCGCCCGGCGGCUCGAGCCCGGGUAAGUGUAAAUAGUCUGCAUGCCGCCGGGCGCCAUGCCUGCAGGUCGACUCUAGAAAACAUG,binding signal,PUM1 PUF domain R8-RWV,5.01 log2 enrichment (interaction score)
same,binding signal,PUM1 PUF domain R5-GQS,3.39 log2 enrichment (interaction score)
GGCUAGAACUAGUGGAUCCCCCGGCGCCCGGCGGCUCGAGCCCGGGUAAGUGUCAAUAGUCUGCAUGCCGCCGGGCGCCAUGCCUGCAGGUCGACUCUAGAAAACAUG,binding signal,PUM1 PUF domain R5-KKL,2.13 log2 enrichment (interaction score)
same,binding signal,PUM1 PUF domain R5-EKC,2.59 log2 enrichment (interaction score)
GGCUAGAACUAGUGGAUCCCCCGGCGCCCGGCGGCUCGAGCCCGGGUAAGUGUAAUUAGUCUGCAUGCCGCCGGGCGCCAUGCCUGCAGGUCGACUCUAGAAAACAUG,binding signal,PUM1 PUF domain R3-RST,2.83 log2 enrichment (interaction score)
same,binding signal,PUM1 PUF domain R3-RDR,4.8 log2 enrichment (interaction score)
GGCUAGAACUAGUGGAUCCCCCGGCGCCCGGCGGCUCGAGCCCGGGUAAGUGUUAAUAGUCUGCAUGCCGCCGGGCGCCAUGCCUGCAGGUCGACUCUAGAAAACAUG,binding signal,PUM1 PUF domain R5-KKL,2.25 log2 enrichment (interaction score)
same,binding signal,PUM1 PUF domain R5-EKC,2.3 log2 enrichment (interaction score)
same,binding signal,PUM1 PUF domain R5-NRF,5.64 log2 enrichment (interaction score)
GGCUAGAACUAGUGGAUCCCCCGGCGCCCGGCGGCUCGAGCCCGGGUAAGUGUGAAUAGUCUGCAUGCCGCCGGGCGCCAUGCCUGCAGGUCGACUCUAGAAAACAUG,binding signal,PUM1 PUF domain R5-GQS,2.15 log2 enrichment (interaction score)
same,binding signal,PUM1 PUF domain R5-KHT,2.38 log2 enrichment (interaction score)
GGCUAGAACUAGUGGAUCCCCCGGCGCCCGGCGGCUCGAGCCCGGGUAAGCGUAAAUAGUCUGCAUGCCGCCGGGCGCCAUGCCUGCAGGUCGACUCUAGAAAACAUG,binding signal,PUM1 PUF domain R8-RWV,5.22 log2 enrichment (interaction score)
GGCUAGAACUAGUGGAUCCCCCGGCGCCCGGCGGCUCGAGCCCGGGUAAGUGUAAAUUGUCUGCAUGCCGCCGGGCGCCAUGCCUGCAGGUCGACUCUAGAAAACAUG,binding signal,PUM1 PUF domain R1-YQR,6.49 log2 enrichment (interaction score)
same,binding signal,PUM1 PUF domain R1-RVV,2.58 log2 enrichment (interaction score)

# Reference: paper PMC8384837, “Expanding the binding specificity for RNA recognition by a PUF domain”
